This is one part of the list. Unmarked numbers belong to inactive results. Calls of active or inactive are those of the source. No stated cut-off is given here; in the data, active means inhibition above about 19%; inactive means the rest.
biological target: Focal adhesion kinase 1 (Homo sapiens) (UniProt Q05397); assay: FAK kinase inhibitors, retest, confirmation, biochemical (AID 794); conditions: FAK kinase biochemical inhibition assay; at 7 µM; stronger effect = higher value
Sequence (Q05397 whole entry, looked up): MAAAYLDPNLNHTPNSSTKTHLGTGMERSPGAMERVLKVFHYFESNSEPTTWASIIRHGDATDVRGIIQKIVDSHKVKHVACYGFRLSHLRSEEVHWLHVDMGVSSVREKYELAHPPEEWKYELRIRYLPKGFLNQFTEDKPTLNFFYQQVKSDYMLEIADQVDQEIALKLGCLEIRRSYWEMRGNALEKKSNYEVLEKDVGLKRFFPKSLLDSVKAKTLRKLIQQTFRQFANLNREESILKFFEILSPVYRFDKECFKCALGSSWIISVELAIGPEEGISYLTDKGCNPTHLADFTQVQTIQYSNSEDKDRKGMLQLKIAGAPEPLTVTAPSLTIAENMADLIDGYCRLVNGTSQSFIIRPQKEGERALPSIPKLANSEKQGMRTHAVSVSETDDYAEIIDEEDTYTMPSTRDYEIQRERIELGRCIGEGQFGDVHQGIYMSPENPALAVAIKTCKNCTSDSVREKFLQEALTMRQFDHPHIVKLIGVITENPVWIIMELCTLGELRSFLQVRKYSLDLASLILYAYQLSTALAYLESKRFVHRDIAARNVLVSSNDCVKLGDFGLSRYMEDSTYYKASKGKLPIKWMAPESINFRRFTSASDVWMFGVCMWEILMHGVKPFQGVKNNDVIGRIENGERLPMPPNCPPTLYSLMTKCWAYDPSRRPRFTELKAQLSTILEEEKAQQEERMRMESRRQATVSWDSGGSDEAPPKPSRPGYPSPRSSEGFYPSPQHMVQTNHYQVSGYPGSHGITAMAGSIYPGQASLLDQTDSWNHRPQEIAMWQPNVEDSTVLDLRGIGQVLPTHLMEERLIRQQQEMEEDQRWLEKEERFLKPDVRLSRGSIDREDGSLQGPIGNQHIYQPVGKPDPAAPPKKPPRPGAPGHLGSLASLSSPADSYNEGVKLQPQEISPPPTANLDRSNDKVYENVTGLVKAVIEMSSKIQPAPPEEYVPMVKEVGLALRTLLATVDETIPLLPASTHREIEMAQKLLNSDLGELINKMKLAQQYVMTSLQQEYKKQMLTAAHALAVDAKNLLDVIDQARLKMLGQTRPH

SMILES	inhibition
CC(=O)c1ccc(Cc2ncc(C(F)(F)F)cc2Cl)s1	-0.34%
Fc1ccc(-c2ccc(-c3nn4c(-c5ccco5)nnc4s3)o2)cc1	5.37%
Cn1c(CCN2CCCCCC2)nc2cc(NC(=O)Nc3ccccc3)ccc21	7.82%
O=C(Nc1ccc(-n2ccnc2P(=O)(O)c2ccccc2)cc1)c1ccccc1Br	16.2%
COCCn1c(C)cc(C(=O)CSc2ncnc3sc4c(c23)CCC4)c1C	4.05%
Clc1ccccc1CSc1nnc(-c2ccco2)c(-c2ccco2)n1	8.81%
O=[N+]([O-])c1ccc(C=Nc2ccc(Cl)cc2Cl)s1	2.19%
COC(=O)c1c(NC(=O)CSc2nncs2)sc2c1CCCCC2	10.8%
Nc1c(-c2ccc(F)cc2)cnc2ncnn12	-3.73%
O=[N+]([O-])c1ccc(Oc2ccc(F)cc2Br)c2ccncc12	6.15%
CCCOc1ccc(NC(=O)C2CCCNC2=O)cc1 (stereo not given)	-2.48%
COc1ccc(NC(=O)ON=C2c3ccccc3-c3ccccc32)cc1	6.77%
CCc1ccc2nc3sc(C(=O)Nc4nnc(CC)s4)c(N)c3cc2c1	16.1%
Oc1ccccc1/C=N/n1c(-c2cccs2)n[nH]c1=S	8.74%
Cc1cccn2c(=O)c3cc(C(=O)N4COCC4(C)C)n(C)c3nc12	6.3%
Cc1ccc(-c2nn(C(C)(C)C)c3ncnc(N)c23)cc1	15.6%
CCN(CC)S(=O)(=O)c1ccc2c3c(cccc13)C(=O)S2	14.7%
CC(=NCc1ccco1)C1=C(O)c2ccccc2C1=O	15.2%
Cc1cc2cc3c(N)[nH]nc3nc2cc1C	20.5% (active)
Cn1cccc1C(=O)Nc1nccs1	7.79%
CCN(CC)S(=O)(=O)c1cc([N+](=O)[O-])ccc1NNC(=O)Nc1ccccc1	19.2% (active)
Cc1ccc(-n2nc3ccc(NC(=O)/C=C/c4ccco4)cc3n2)cc1C	5.82%
CCc1ccccc1NC(=O)CSc1nnc([C@@H](NC(=O)OC(C)(C)C)C(C)CC)o1 (stereo not given in full)	-1.72%
COc1cc(N=Cc2c(O)[nH]c3ccccc23)cc(OC)c1OC	56.3% (active)
Cc1cc(NC(=O)c2cnn3cccnc23)n(-c2ccccc2)n1	13.6%

Source: PubChem BioAssay AID794 (The Scripps Research Institute Molecular Screening Center, 2007)
